Screens as filed in PubChem.
Rows were chosen to be rich in hits. Some 1.6% of all compounds tested hit in one or more screens of this group.
KCNQ2 enhance: enhances the rat KCNQ2 potassium channel; O88943; B-score at 10 µM; actives 0.54% (n = 310,000); CHO-K1 KCNQ2, FluxOR thallium flux fluorescence; hits give high values;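 active = fluorescence ratio B-score at least 3 SD of library B-scores, with initial fluorescence B-score within 3 of them, cut at about 5.3 in these data; same plate scores as AID 2156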;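 also: B-score of peak minus minimum over baseline fluorescence ratio after K+ and Tl+ stimulus; positive B-score means potentiation of KCNQ2 with more thallium influx and brighter signal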
KCNQ2 inh: blocks the rat KCNQ2 potassium channel; actives 1.1% (n = 310,000); O88943; B-score at 10 µM; AID 2156; CHO-K1 KCNQ2, FluxOR thallium flux, 20 min; hits give low values;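 active = fluorescence ratio B-score at most minus 3 library SDs, with starting brightness B-score within 2 library SDs, cut at about -5.5 in these data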
Kir21 conf inh: confirmation of mouse Kir2.1 potassium channel inhibitors; shares compounds with KCNQ2 enhance; Kir2.1-expressing cells, FluxOR thallium flux fluorescence; hits give low values; Tl flux remaining, % of negative control (hits give low values), % at 10 µM; actives 41% (n = 2,300); AID 2032;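 active = Primary-screen hit whose thallium flux fell at least 3 control SD below untreated wells in both duplicates, with normal baseline fluorescence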;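 also: 0% = blank wells without stimulus and 100% = stimulated no-compound controls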
HEK293 Tl flux: counter-screen for Kir2.1 inhibitors: effect in parental HEK293 cells; FluxOR thallium flux fluorescence; 0% = unstimulated blank wells; shares compounds with KCNQ2 enhance; FluxOR signal as % of negative control (100 = no effect), % at 10 µM; actives 19% (n = 2,300); AID 2105;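 active = dye signal at least 3 control SD above or below untreated wells in both duplicates, raw fluorescence within 3, either direction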;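 also: percent is based on the flux ratio of peak minus minimum fluorescence over baseline F0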
CHO-K1 ctr: counter-screen for KCNQ2 potentiators: effect in parental CHO-K1 cells | shares compounds with KCNQ2 enhance | activity increase over 3SD of controls, % at 10 µM | actives 43% (n = 1,200) | FluxOR thallium flux fluorescence; zero = vehicle mean+3SD, 100% = vehicle-minus-blank window;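 active = signal rise of at least 3 SD above the untreated control mean, in both duplicate wells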;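 also: counter screen of KCNQ2 potentiator hits so any rise reflects channel-independent effects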
KCNQ1 sel pot: selectivity of KCNQ2 potentiators: effect on human KCNQ1; shares compounds with KCNQ2 enhance; CHO KCNQ1 stable, FluxOR thallium flux fluorescence; beyond 3SD, as % of vehicle-control signal; activation over 3SD threshold, % at 10 µM; actives 28% (n = 1,200); AID 2283;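 active = fluorescence ratio rise of at least 3 SD of vehicle wells above their mean, in both replicate wells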;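 also: 0% = vehicle mean plus 3 SD and 100% = vehicle minus unstimulated blank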
KCNQ2 pot conf: rat KCNQ2 channel potentiator confirmation; shares compounds with KCNQ2 enhance; CHO-KCNQ2 cells, FluxOR thallium flux fluorescence; potentiation, less the hit threshold, % at 10 µM; actives 68% (n = 1,200); AID 2287;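 active = fluorescence ratio rising 3 SD or more over the vehicle control mean in both replicates, plus primary screen hit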;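 also: peak minus minimum thallium fluorescence divided by baseline after K/Tl stimulus; 0% = vehicle mean plus 3 SD and 100% = vehicle minus unstimulated blank difference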
Kir2-1 sel: mouse Kir2.1 off-target activity of KCNQ2 potentiators; actives 2% (n = 1,200); activity over 3SD threshold, % at 10 µM; shares compounds with KCNQ2 enhance; AID 2345; HEK293 Kir2.1, FluxOR thallium flux fluorescence;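 active = fluorescence ratio rise of at least 3 SD above the vehicle-control mean, seen in both replicates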;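 also: 0% = vehicle mean plus 3 SD and 100% = vehicle minus no-stimulus blank window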
KCNQ2 W236L pot: KCNQ2 potentiators acting on retigabine-insensitive rat KCNQ2 W236L mutant; shares compounds with KCNQ2 enhance; AID 2558; current increase over 3SD of negative controls (%), hits give high values, % at 25 µM; actives 10% (n = 940); CHO KCNQ2-W236L, automated patch clamp current;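 active = current increase at least 3 SD of the untreated controls above them in both duplicate recordings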
Numbers without * were called inactive; i = inactive; · = no result given.

SMILES	KCNQ2 enhance	KCNQ2 inh	Kir21 conf inh	HEK293 Tl flux	others
Cc1ccccc1Cn1c(C(=O)OC(C)C)cc2c1ccn2C	·	i	·	·
CCc1ccc(S(=O)(=O)/N=C2\C=C(Nc3cccc(C(=O)O)c3)C(=O)c3ccccc32)cc1	1.2	i	·	·
CC12CCC(C(=O)Nc3cccc4ccccc34)(C1Br)C2(C)C (centres undefined)	10*	i	i	i	CHO-K1 ctr=1.5*;KCNQ1 sel pot=-25;KCNQ2 pot conf=48*;Kir2-1 sel=-21;KCNQ2 W236L pot=i
Cc1ccc(C23CC4CC(CC(CN)(C4)C2)C3)cc1	·	i	39%*	i
Cc1ccc(C)c(OCCC(=O)OCC(=O)NC(=O)NC2CCCC2)c1	·	i	·	·
Cc1cc(C)c(NC(=O)CN2CCC(NC(=O)NC3CCCCC3)CC2)c(C)c1	·	i	·	·
c1cc(CN2CCCCC2)cc(OCCCNc2nc3ccccc3s2)c1	·	i	26%*	i
Cc1ccc(S(=O)(=O)N2CCC(C(=O)N/N=C/c3ccncc3)CC2)cc1	·	i	·	·
COc1ccc(OC)c(S(=O)(=O)Nc2cc(C(=O)O)ccc2N2CC3CC(C2)c2cccc(=O)n2C3)c1 (centres undefined)	·	i	·	·
CCOc1ccc(S(=O)(=O)N2CCC(C(=O)NCc3ccncc3)CC2)cc1C	0.04	i	·	·
COc1ccc(C(=O)NC(=S)N2CCC(C)CC2)cc1Br	6.5*	i	i	247%*	CHO-K1 ctr=-14;KCNQ1 sel pot=-15;KCNQ2 pot conf=-2;Kir2-1 sel=-38;KCNQ2 W236L pot=i
O=C(c1cnn2c(C(F)(F)F)cc(-c3ccco3)nc12)N1CCCCCC1	0.19	i	·	·
CC(C)n1c(O)c(N=Nc2ccc(Cl)c(C(=O)O)c2)c2ccccc21	7.5*	i	i	i	CHO-K1 ctr=78*;KCNQ1 sel pot=29*;KCNQ2 pot conf=23*;Kir2-1 sel=-32;KCNQ2 W236L pot=50%*
Cc1ccc(-c2nc3sc4c(N)ncnc4c3c3c2CCCC3)cc1	0.09	i	·	·
COc1ccc(NC(=S)NC2CCCCC2)cn1	·	i	·	·
Cn1cc(SCC(=O)N2CCCc3ccccc32)c2ccccc21	·	i	52%*	i
C=CCn1c(SCC(=O)NC(C)(C)C)nnc1-c1ccccc1O	·	i	·	·
Cc1ccc(S(=O)(=O)NCCC(=O)OCc2ccc([N+](=O)[O-])cc2)cc1C	·	i	·	·
CC1=NN(c2cccc(C(=O)O)c2)C(=O)/C1=C\C=C/c1ccccc1	7.2*	i	i	i	CHO-K1 ctr=33*;KCNQ1 sel pot=-2;KCNQ2 pot conf=36*;Kir2-1 sel=-62;KCNQ2 W236L pot=i
Cc1ccc(Nc2cc(C)nc3c(C)cccc23)cc1	1.4	i	36%*	i
COc1ccc(-c2csc(NCc3ccco3)n2)cc1C	·	i	·	·
CC1CCc2c(sc(NC(=O)c3ccco3)c2C(=O)O)C1 (centres undefined)	1.6	i	·	·
CS(=O)(=O)N(CC(=O)N1CCc2ccccc2C1)Cc1ccc(F)cc1	·	i	·	·
CCC(C)NCCOCCOc1ccc(Cl)c2ccccc12 (centres undefined)	0.24	i	·	·
CC(C)CN1C(=O)/C(=C/c2cccs2)NC1=S	12*	i	i	322%*	CHO-K1 ctr=-24;KCNQ1 sel pot=-19;KCNQ2 pot conf=57*;Kir2-1 sel=-14;KCNQ2 W236L pot=i
SMILES	KCNQ2 enhance	KCNQ2 inh	Kir21 conf inh	HEK293 Tl flux	others
CCOc1cc(/C=N/Nc2nc(-c3cccc(S(=O)(=O)N4CCCC4)c3)cs2)ccc1O	·	i	·	·
CCc1ccccc1NC(=O)C(Cc1ccccc1)c1nn[nH]n1 (centres undefined)	1.9	i	·	·
Oc1c(Br)cc(Br)cc1C=Nc1ccc2[nH]ncc2c1	14*	i	i	i	CHO-K1 ctr=11*;KCNQ1 sel pot=-22;KCNQ2 pot conf=20*;Kir2-1 sel=-34;KCNQ2 W236L pot=10%*
S=c1nc(C2CCCCC2)n(-c2ccccc2)[nH]1	11*	i	i	262%*	CHO-K1 ctr=42*;KCNQ1 sel pot=-12;KCNQ2 pot conf=22*;Kir2-1 sel=-32;KCNQ2 W236L pot=i
O=C(CCc1nnc2ccc(NCc3ccco3)nn12)N1CCN(c2ccc(F)cc2)CC1	·	i	·	·
CCC(=O)OCC(=O)Nc1ccc(OC)cc1[N+](=O)[O-]	·	i	·	·
